Shown is part of a subset that was picked to be rich in hits.
Tgondii IFNg: T. gondii growth inhibition with IFN-gamma, primary screen, cell-based. Toxoplasma gondii growth in IFN-gamma-treated host cells; hits give low values. activity change, negative = inhibition, % (test concentration not listed). 69,000 tested, 3.8% active. AID 1259416, 2018; in the data active = activity change below about -70%, passing the limit was not always enough;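 note: host cells are HeLa cells infected with Toxoplasma gondii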
Starred values were filed as active, the others as inactive; ! = repeats disagree.

SMILES | Tgondii IFNg
Cc1ccc(C2c3[nH]c4ccccc4c3CCN2C(=O)C2CC2)cc1 (centres undefined) | 145.9
Cc1ccc(NC(=O)c2ccc(CN3CCOCC3)cc2)c(C)c1 | 1.2
O=C(Nc1ccc(F)cc1F)c1c(O)c2cccnc2n(-c2cccc(F)c2)c1=O | 52.2
O=C(CCc1ccccc1)N1CCC2(CC1)Nc1cccnc1NC2=NC1CCCC1 | 10.0
O=C(NC1CC1)c1ccnc(-c2ccc3c(c2)OCO3)c1 | -49.0
Cc1ccc(C(=O)N2CCc3c([nH]c4ccccc34)C2c2cccc(C)c2)cc1 (centres undefined) | 207.5
Oc1ccc([C@H]2COc3cc(O)ccc3C2)cc1 | -73.2*!
Cc1c(C)n(C(=O)CSc2nnc(-c3ccccc3)o2)c2ccccc12 | 6.4
CCCCNC(=O)CN(C)C(=O)c1cccc(-c2ccc(O)cc2)c1 | 1.8
CCCNC(=O)N1CCc2nc(-c3ccc(C)cc3)sc2C1 | 6.0
Cc1ccccc1-c1ccc([C@H]2[C@H](CO)N3CCCCN(S(=O)(=O)Cc4ccccc4)C[C@@H]23)cc1 | -47.4
COCCN1C(=O)CCc2cc(NS(=O)(=O)c3ccc(C(F)(F)F)cc3)ccc21 | 1.0
Cc1cc(C)c(S(=O)(=O)N2CCC(C(=O)NCCc3csc(-c4ccccc4)n3)CC2)cc1C | -57.4
Cc1ccc(S(=O)(=O)N2CCC3(CC2)Nc2ccc(Cl)cc2-n2cccc23)cc1C | 24.2
Cc1[nH]c(C(=O)N2CCC(CC(=O)NCCc3c[nH]c4ccccc34)CC2)c(C)c1C | 74.4
CCN1CCN(Cc2ccc(Nc3ncc(F)c(-c4cc(F)c5nc(C)n(C(C)C)c5c4)n3)nc2)CC1 | -77.9*
COCC1CN(CCc2ccccc2)CCN(C(=O)c2ccc(NC(C)=O)cc2)C1 (centres undefined) | -1.8
CCC(=O)Nc1ccc(S(=O)(=O)N2CCc3nc(-c4ccccc4)sc3C2)cc1 | -13.2
O=C(NCCc1csc(-c2cccc(F)c2)n1)c1ccc(Br)cc1 | -50.1
CCOC(=O)C1=C(N)Oc2ccc(Br)cc2[C@H]1[C@H](C#N)C(=O)OCC | -74.7*
CCCCCCCCCCCCCCCC[N+](C)(C)CCN(Cc1ccc(OC)cc1)c1ncccn1 | -84.2*
Oc1ccc([C@H]2Oc3cc(O)cc(O)c3C[C@H]2O)cc1 | 6.9
C=CCOc1nc(-c2cccs2)cc(-c2ccco2)c1C#N | 21.6
O=C(NCc1ccc(Cl)cc1)c1c(O)c2cccnc2n(-c2ccc(F)cc2)c1=O | -105.1*
O=S(=O)(c1ccccc1)N1CCCC(c2nnc(-c3cccs3)o2)C1 (centres undefined) | 24.7
SMILES | Tgondii IFNg
c1cc(-c2ccc(CN3CCC(c4nnc5n4CCCCC5)CC3)o2)[nH]n1 | -0.9
CNc1cc(CNC(=O)c2c(C)oc3c2CCCC3)nc(-c2cccnc2)n1 | -11.0
O=c1c(Nc2ccccc2)c(Nc2ccccc2)c1=O | -81.9*
CC1CCC2(CC1)NC(=O)N(CC(=O)Nc1cc(F)ccc1N1CCCC1)C2=O (centres undefined) | -5.2
Cc1cccc(C2CCCN(C(=O)CCc3csc(N)n3)C2)c1 (centres undefined) | -5.5
CSc1ccc(C2c3[nH]c4ccccc4c3CCN2C(=O)C2CC2)cc1 (centres undefined) | 73.7
Cc1nnc(N2CCCC3(CN(C(=O)CO)CCO3)C2)o1 (centres undefined) | -24.7
COc1cccc(CNC2CCc3c(c(C(=O)N4CCCCCC4)nn3C)C2)c1 (centres undefined) | 14.8
CCN1CCCC1CNC(=O)c1ccc2c(c1)[nH]c(=O)n2Cc1ccc(OC)cc1 (centres undefined) | -30.4
CCCC(=O)NCCc1sc(-c2ccc(Cl)cc2)nc1C | 218.5
S=C(NCCCn1ccnc1)Nc1cc(Cl)ccc1Cl | 30.1
O=C(NCCc1csc(-c2ccc(F)cc2)n1)c1ccccc1 | -80.5*
CCCNC(=O)N1CCC2(CC1)c1cccn1-c1ccc(C)cc1N2CC | -15.6
C=CCOC[C@H]1CN(C)C(=O)[C@H]2CCN(C(=O)N3CCCC3)CC[C@@H]12 | 79.7
N#CCCN(Cc1cccs1)S(=O)(=O)c1ccc2c(c1)CCO2 | -90.6*
CSc1ccc(C2c3[nH]c4ccccc4c3CCN2C(=O)c2ccncc2)cc1 (centres undefined) | 309.0
Cc1ccc(C(=O)N2C[C@H]3C[C@H](O)[C@H](O)C[C@H]3C2)c(=O)[nH]1 | -38.2
CCc1ccc(CNC(=O)c2nc(Nc3ccccc3)c3ccccc3n2)cc1 | -23.5
CCOc1ccc2[nH]c(=O)c(CN(C)Cc3cc(C)on3)cc2c1 | -18.2
O=C1CC(Sc2ccc(Cl)cc2)C(=O)N1c1cc(F)c(Br)cc1F (centres undefined) | -84.5*
CCc1cccc(NC(=O)Cn2ncc3c(N4CCN(c5ccccc5)CC4)ncnc32)c1 | -82.4*
Cc1ncsc1CN1C[C@H]2CCCO[C@H]2[C@H](N(C)C(C)C)C1 | -3.8
N#Cc1ccc(-c2ccc3c(c2)[C@H]2[C@H](CCN2C(=O)C2CCCCC2)[C@H](CO)N3)cc1 | -31.4
COc1ccc(S(=O)(=O)Nc2ccc3c(c2)C(=O)N([C@H](C)CO)C[C@H](C)[C@H](CN(C)S(=O)(=O)c2ccc(Cl)cc2)OCCCC[C@H](C)O3)cc1 | -82.0*
COc1cccc(CC(=O)N2CCC3(CC2)NC(=O)c2ccc(F)cc2N3C)c1 | 19.0
CCOc1ccccc1OCc1nn2c(Cn3cnc4ccccc43)nnc2s1 | 77.5
c1nc(NN2CCCCC2)c2sccc2n1 | 36.3
Cc1cc(C2CCC2)nc(N2CCN(Cc3nccn3C)CC2)n1 | 9.6
